Pf Dd2 inh: P. falciparum Dd2 growth inhibition; SYBR Green, 72 h; active compounds read low; activity change, % at 10 µM; 2.3% of 94,000 active; AID 1159554; in the data active = activity change below about -80%; inconclusive = no clear call, values can overlap the other calls
C diff growth: inhibitors of Clostridium difficile growth | 0.25% of 86,000 active | Clostridium difficile clinical isolate growth, OD600, 24 h; active compounds read low | AID 1259249 | growth activity, negative = inhibition, % at 16 µg/mL (by protocol);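 active = mean growth activity at or below -80% and every replicate also at or below -80%; inconclusive = mean at or below -80% but some replicate above -80%; inactive = mean growth activity above -80%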;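 also: 0% = DMSO wells and -100% = levofloxacin 16 µg/mL wells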
T cruzi growth-1: T. cruzi proliferation inhibition; T. cruzi beta-gal in NIH3T3, GalScreen luminescence, 90 h; inhibition, % at 8.34 µM; 5.9% of 77,000 active; AID 624255;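 active = mean inhibition above about 93%, with at least 55% of replicates each passing it, limit read from the data, passing the limit was not always enough; inconclusive = only one of those two conditions holds; inactive = neither condition holds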
T cruzi growth-2: inhibitors of T. cruzi proliferation. shares compounds with T cruzi growth-1. T. cruzi beta-gal in NIH3T3, GalScreen luminescence, 90 h. inhibition, % at 8.35 µM. 72% of 5,600 active. AID 651739;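 active = mean replicate inhibition above about 95% and at least 55% of replicates individually reaching it, limit read from the data; inconclusive = only one of the two criteria is met; inactive = neither criterion is met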
T cruzi growth-3: blocks T. cruzi growth in NIH3T3 host cells. inhibition, % at 2.09 µM. AID 651740. shares compounds with T cruzi growth-1. T. cruzi beta-gal in NIH3T3, GalScreen luminescence, 90 h. 21% of 5,600 active;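 active = mean inhibition above about 95%, with at least 55% of replicates also reaching it, limit read from the data; inconclusive = meets just one of the two conditions; inactive = meets neither condition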;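 also: plate controls were neutral control median for no effect and positive control median for full effect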
3T3 cytotox: NIH/3T3 (mouse) viability loss. NIH/3T3 viability, CellTiter-Glo ATP luminescence, 90 h. 14% of 5,600 active. cytotoxicity (signal decrease), % at 8.35 µM. shares compounds with T cruzi growth-1;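 active = mean signal decrease across replicates above about 35% based on untreated-well scatter, with enough replicates individually passing, limit read from the data; inconclusive = no rule stated though some were filed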;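 also: 0% = median of neutral control wells and 100% = median of positive control wells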
3T3 cytotox 2: kills mouse NIH/3T3 fibroblasts | inhibition, % at 24.9 µM | NIH/3T3 viability, CellTiter-Glo ATP luminescence, 90 h | AID 651744 | 56% of 5,600 active | shares compounds with T cruzi growth-1;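 active = mean loss of cell viability signal at or above a set limit, and enough replicates individually reaching it; inconclusive = meets only the mean limit or only the replicate share; inactive = meets neither condition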;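 also: 0% = median of neutral control wells and 100% = median of positive control wells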
* hit, by the source's call; ? = inconclusive; . = no result shown. Most compounds without a hit are left out; they make up all but 6.8% or so of the library.

SMILES	Pf Dd2 inh	C diff growth	T cruzi growth-1	T cruzi growth-2	T cruzi growth-3	3T3 cytotox	3T3 cytotox 2
O=C(C[C@@H]1CC[C@H](NS(=O)(=O)c2ccc(F)cc2)[C@@H](CO)O1)NC1CCCCC1	17.0	3.2	.	.	.	.	.
CC(C)CC#Cc1cnc2c(c1)C(=O)N([C@H](C)CO)C[C@@H](C)[C@@H](CN(C)Cc1ccccc1F)O2	-9.7	-5.8	57.9	.	.	.	.
COCCN(C[C@H]1N[C@H](CO)[C@H]1c1ccc(-c2ccc(F)cc2)cc1)C(C)=O	-10.1	-2.4	-48.3	.	.	.	.
O=C1CN(S(=O)(=O)c2ccccc2)C[C@@H]2[C@H](c3ccc(C#CCc4ccccc4)cc3)[C@H](CO)N12	-70.3	6.4	.	.	.	.	.
CO[C@@H](CN(C)S(=O)(=O)c1ccc(Cl)cc1)[C@H](C)CN([C@@H](C)CO)S(=O)(=O)c1cccc(Cl)c1	-23.1	.	84.1	.	.	.	.
CNC(=O)C[C@@H]1CC[C@@H]2[C@H](COc3ccc(NC(=O)NC(C)C)cc3C(=O)N2C)O1	10.0	-2.1	1.5	.	.	.	.
CCCC#Cc1ccc2c(c1)O[C@H](CN(C)S(=O)(=O)c1cccc(F)c1)[C@H](C)CN([C@@H](C)CO)S2(=O)=O	-67.7	10.6	123.8*	96.2*	98.9*	42.6*	76.2*
C[C@H]1CN([C@@H](C)CO)C(=O)c2cc(NS(=O)(=O)c3ccccc3)ccc2O[C@@H]1CN(C)Cc1ccc(C(F)(F)F)cc1	16.1	-2.0	103.7*	70.5	64.0	24.5	39.2*
C[C@@H]1CN([C@@H](C)CO)S(=O)(=O)c2ccc(-c3ccncc3)cc2O[C@H]1CN(C)C	10.7	1.9	98.2*	97.1*	14.7	1.9	19.4
Cc1ccc(S(=O)(=O)N(C)C[C@H]2OCCCC[C@@H](C)Oc3ccc(NC(=O)c4ccccc4)cc3C(=O)N([C@H](C)CO)C[C@@H]2C)cc1	-62.6	.	44.1	.	.	.	.
CCCC[C@@H](O)C1=C(COc2ccccc2)C[C@H]2C(=O)N(Cc3ccccc3)C(=O)[C@H]2[C@H]1CO	.	3.8	.	.	.	.	.
C[C@@H]1CN([C@@H](C)CO)C(=O)c2cc(C#CCc3ccccc3)cnc2O[C@H]1CN(C)CC1CCOCC1	-53.3	-2.2	-23.0	.	.	.	.
C[C@@H]1CCCCO[C@H](CN(C)Cc2ccc3c(c2)OCO3)[C@@H](C)CN([C@@H](C)CO)C(=O)c2cc(NS(=O)(=O)c3ccc(Cl)cc3)ccc2O1	-61.1	.	?	95.1*	108.5*	?	103.2*
C[C@H](CO)N1C[C@H](C)[C@@H](CN(C)Cc2ccc(Cl)c(Cl)c2)OCCCC[C@H](C)Oc2ccc(NS(=O)(=O)c3cccs3)cc2C1=O	-19.6	-5.4	?	85.0	107.2*	11.1	104.0*
CC(C)CC#Cc1ccc2c(c1)O[C@H](CN(C)C(=O)Cc1ccccc1)[C@H](C)CN([C@@H](C)CO)S2(=O)=O	-30.9	0.6	121.0*	99.2*	94.5	17.8	99.8*
C[C@H](CO)N1C[C@H](C)[C@H](CN(C)S(C)(=O)=O)Oc2cc(C#CC3CCCC3)ccc2S1(=O)=O	3.5	.	?	100.4*	35.3	27.4	65.8*
C[C@@H]1CCCCO[C@@H](CN(C)C(=O)c2ccccc2)[C@@H](C)CN([C@H](C)CO)C(=O)c2cc(NC(=O)c3ccccc3)ccc2O1	-18.9	1.1	33.5	.	.	.	.
COc1ccccc1CNC(=O)C[C@@H]1C[C@@H]2c3cc(NC(=O)Nc4ccc(C(F)(F)F)cc4)ccc3O[C@@H]2[C@H](CO)O1	-23.7	6.1	125.4*	111.4*	66.5	4.1	27.5
O=C(c1cccc(F)c1)N1CCCCN2[C@H](CO)[C@H](c3ccc(-c4ccncc4)cc3)[C@@H]2C1	-40.7	-0.9	110.4*	113.1*	82.0	-12.2	0.1
CC(C)C#Cc1cnc2c(c1)C(=O)N([C@@H](C)CO)C[C@@H](C)[C@@H](CN(C)C(=O)c1cnccn1)O2	42.0	7.7	36.2	.	.	.	.
C[C@H](CO)N1C[C@H](C)[C@@H](CN(C)C(=O)Nc2ccccc2)OCc2ccccc2-c2c(n(C)c3ccccc23)C1=O	-69.3	.	72.4	.	.	.	.
N#C[C@H]1[C@@H](c2ccc(-c3ccc(F)cc3)cc2)[C@H](CO)N1C(=O)Cc1ccccc1	-6.8	5.9	?	105.6*	61.4	17.4	77.3*
COc1ccc(S(=O)(=O)Nc2ccc3c(c2)C(=O)N([C@H](C)CO)C[C@@H](C)[C@H](CN(C)S(=O)(=O)c2ccc(C)cc2)OCCCC[C@@H](C)O3)cc1	-61.4	.	.	.	.	.	.
COc1ccccc1CNC(=O)C[C@H]1C[C@H]2c3cc(NC(=O)NC4CCCC4)ccc3O[C@H]2[C@@H](CO)O1	13.0	0.0	68.3	.	.	.	.
COc1cccc(S(=O)(=O)N2CC[C@H]3[C@H](CO)Nc4ccc(Br)cc4[C@H]32)c1	50.6	56.1	38.5	.	.	.	.
SMILES	Pf Dd2 inh	C diff growth	T cruzi growth-1	T cruzi growth-2	T cruzi growth-3	3T3 cytotox	3T3 cytotox 2
COc1ccc2c3c([nH]c2c1)[C@@H](CO)N(C(C)=O)CC31CN(C(=O)c2ccc3c(c2)OCO3)C1	-55.7	-0.6	.	.	.	.	.
C[C@H](CO)N1C[C@H](C)[C@@H](CN(C)Cc2ccccc2)Oc2ncc(C#Cc3ccccn3)cc2C1=O	-30.3	-3.5	94.7	.	.	.	.
CN(C)Cc1cn(CC[C@@H]2CC[C@H](NS(=O)(=O)c3ccc(-c4ccccc4)cc3)[C@H](CO)O2)nn1	-24.9	.	-79.2	.	.	.	.
CO[C@H](CN(C)C(=O)C1CC1)[C@H](C)CN(C(=O)Nc1ccc(C(F)(F)F)cc1)[C@H](C)CO	17.3	.	111.4*	34.6	-12.9	0.5	25.1*
C[C@@H]1CCCCO[C@@H](CN(C)Cc2ccc(C(F)(F)F)cc2)[C@@H](C)CN([C@@H](C)CO)C(=O)c2cc(NC(=O)C3CCCCC3)ccc2O1	-26.2	3.3	?	102.4*	59.5	3.0	-20.4
CCCNC(=O)Nc1ccc2c(c1)OC[C@@H](C)N(CC1CCCC1)C[C@H](C)[C@@H](OC)CN(C)C2=O	-29.5	1.8	-30.4	.	.	.	.
COc1ccc(S(=O)(=O)N(C)C[C@H]2OCCCC[C@@H](C)Oc3ccc(NC(=O)NC(C)C)cc3C(=O)N([C@@H](C)CO)C[C@@H]2C)cc1	.	-4.0	-12.2	.	.	.	.
C[C@H](CO)N1C[C@H](C)[C@H](CN(C)Cc2ccc(C(=O)Nc3ccccc3N)cc2)Oc2c(NS(=O)(=O)c3cccs3)cccc2C1=O	-63.1	.	107.4*	98.8*	84.3	2.6	25.7*
CC(C)NC(=O)N(C)C[C@H]1Oc2c(NC(=O)CCCCCC(=O)Nc3ccccc3N)cccc2C(=O)N([C@@H](C)CO)C[C@@H]1C	34.6	-6.0	.	.	.	.	.
CN(C)C(=O)c1ccc(-c2ccc3c(c2)[C@@H]2[C@@H](CCN2C(=O)Cc2ccccn2)[C@@H](CO)N3C)cc1	-70.9	-2.8	92.7	.	.	.	.
C[C@@H]1CN([C@H](C)CO)C(=O)c2cc(NC(=O)C3CCCCC3)ccc2O[C@@H](C)CCCCO[C@@H]1CN(C)Cc1ccc(C(=O)O)cc1	2.7	-5.7	-7.5	.	.	.	.
CO[C@@H]1CN(C)C(=O)c2ccc(NS(=O)(=O)c3cccc(F)c3)cc2OC[C@@H](C)N(Cc2cc(F)ccc2F)C[C@@H]1C	-13.9	.	.	.	.	.	.
